PubChem BioAssay AID1159580 (chemical genetic matrix, 2015)
Values joined by “and” are separate entries in the source; they are usually repeats but may differ in a detail not shown here. Identical values can stand only once. Hit rate of the full screen: of about 5,500 compounds, about 2,000 (36%) were called active. Roughly 18% stayed inconclusive and do not appear here. Rule as the data show it: active = normalized growth mostly below about 0.91 (no sharp cut-off); inconclusive = no clear call, values can overlap the other calls; inactive = mostly above about 0.92. Some of the results follow.

Assay: chemical genetic growth profiling, strain panel (AID 1159580);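 also: tested at 20 µM; growth read once vehicle control cultures reached saturation at 30 °C; 1 = growth at the plate median or of vehicle wells; lower values mean less growth of the strain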
Settings: S. cerevisiae deletion strains, growth OD

Measured: normalized growth

CCCCOC(=O)c1ccccc1C(=O)OCCCC
inactive: locus YAL013W, strain DEP1, stronger effect = lower value 0.988 | locus YAL021C, strain ccr4, stronger effect = lower value 0.979 | locus YAL026C, strain drs2, stronger effect = lower value 0.989 | locus YAL030W, strain snc1, stronger effect = lower value 0.979 | locus YBL061C, strain skt5, stronger effect = lower value 0.986 | locus YBR009C, strain hhf1, stronger effect = lower value 0.968 | locus YBR021W, strain FUR4, stronger effect = lower value 0.955 | locus YBR023C, strain chs3, stronger effect = lower value 0.98 | locus YBR171W, strain sec66, stronger effect = lower value 0.959 | locus YBR229C, strain ROT2, stronger effect = lower value 0.981 | locus YBR231C, strain swc5, stronger effect = lower value 0.983 | locus YBR279W, strain paf1, stronger effect = lower value 0.994 | locus YCL011C, strain gbp2, stronger effect = lower value 0.979 | locus YCL016C, strain dcc1, stronger effect = lower value 0.985 | locus YCL029C, strain bik1, stronger effect = lower value 0.976 | locus YCL061C, strain MRC1, stronger effect = lower value 0.984 | locus YCL069W, strain vba3, stronger effect = lower value 0.985 | locus YCR088W, strain abp1, stronger effect = lower value 0.98 | locus YDL005C, strain med2, stronger effect = lower value 0.97 | locus YDL035C, strain GPR1, stronger effect = lower value 0.986 | locus YDL040C, strain nat1, stronger effect = lower value 0.985 | locus YDL074C, strain BRE1, stronger effect = lower value 0.984 | locus YDL101C, strain DUN1, stronger effect = lower value 0.986 | locus YDL134C, strain PPH21, stronger effect = lower value 0.988 | locus YDL185W, strain tfp1, stronger effect = lower value 0.961 | locus YDL192W, strain arf1, stronger effect = lower value 0.983 | locus YDR001C, strain nth1, stronger effect = lower value 0.984 | locus YDR069C, strain doa4, stronger effect = lower value 0.983 | locus YDR101C, strain arx1, stronger effect = lower value 0.984 | locus YDR137W, strain rgp1, stronger effect = lower value 0.905 | locus YDR150W, strain NUM1, stronger effect = lower value 0.989 | locus YDR159W, strain sac3, stronger effect = lower value 0.993 | locus YDR162C, strain NBP2, stronger effect = lower value 0.976 | locus YDR195W, strain ref2 1.07 | locus YDR297W, strain sur2, stronger effect = lower value 0.984 | locus YDR318W, strain mcm21, stronger effect = lower value 0.979 | locus YDR334W, strain swr1, stronger effect = lower value 0.991 | locus YDR335W, strain msn5, stronger effect = lower value 0.992 | locus YDR388W, stronger effect = lower value 0.961 | locus YDR392W, strain spt3, stronger effect = lower value 0.941 | locus YDR502C, strain sam2, stronger effect = lower value 0.977 | locus YEL003W, strain gim4, stronger effect = lower value 0.987 | locus YEL037C, strain rad23, stronger effect = lower value 0.992 | locus YEL061C, strain CIN8 (second series), stronger effect = lower value 0.989 | locus YEL061C, strain CIN8, stronger effect = lower value 0.992 | locus YER015W, strain faa2, stronger effect = lower value 0.986 | locus YER016W, strain bim1, stronger effect = lower value 0.986 | locus YER110C, stronger effect = lower value 0.974 | locus YER111C, strain swi4, stronger effect = lower value 0.999 | locus YER155C, strain BEM2 (second series), stronger effect = lower value 0.968 | locus YER155C, strain BEM2, stronger effect = lower value 0.98 | locus YER167W, strain BCK2, stronger effect = lower value 0.981 | locus YFR010W, strain ubp6, stronger effect = lower value 0.998 | locus YGL078C, strain dbp3, stronger effect = lower value 0.982 | locus YGL086W, strain mad1, stronger effect = lower value 0.98 | locus YGL167C, strain pmr1, stronger effect = lower value 0.957 | locus YGL173C, strain kem1, stronger effect = lower value 0.98 | locus YGL227W, strain vid30, stronger effect = lower value 0.984 | locus YGL240W, strain doc1, stronger effect = lower value 0.973 | locus YGL248W, strain PDE1, stronger effect = lower value 0.976 | locus YGL253W, strain hxk2, stronger effect = lower value 0.987 | locus YGR078C, strain PAC10, stronger effect = lower value 0.981 | locus YGR135W, strain pre9, stronger effect = lower value 0.988 | locus YGR229C, strain SMI1, stronger effect = lower value 0.948 | locus YGR252W, strain gcn5, stronger effect = lower value 0.992 | locus YHR013C, strain ard1, stronger effect = lower value 1.03 | locus YHR027C, strain rpn1, stronger effect = lower value 0.987 | locus YHR030C, strain SLT2, stronger effect = lower value 0.969 | locus YHR079C, strain IRE1 (second series), stronger effect = lower value 0.972 | locus YHR079C, strain IRE1, stronger effect = lower value 0.962 | locus YHR094C, strain hxt1, stronger effect = lower value 0.973 | locus YHR129C, strain ARP1, stronger effect = lower value 0.996 | locus YHR142W, strain chs7, stronger effect = lower value 0.944 | locus YHR200W, strain rpn10, stronger effect = lower value 0.985 | locus YIL066C, strain RNR3, stronger effect = lower value 0.972 | locus YIL073C, strain SPO22, stronger effect = lower value 0.867 | locus YIL125W, strain kgd1, stronger effect = lower value 0.988 | locus YIR030C, strain dcg1, stronger effect = lower value 0.978 | locus YJL092W, strain hpr5, stronger effect = lower value 0.98 | locus YJL095W, strain BCK1 (second series), stronger effect = lower value 0.985 | locus YJL095W, strain BCK1, stronger effect = lower value 0.979 and 0.96 | locus YJL115W, strain asf1, stronger effect = lower value 0.988 | locus YJL129C, strain trk1, stronger effect = lower value 0.886 | locus YJL134W, strain LCB3, stronger effect = lower value 0.984 | locus YJL154C, strain vps35, stronger effect = lower value 0.985 | locus YJL164C, strain tpk1, stronger effect = lower value 0.961 | locus YJL166W, strain qcr8, stronger effect = lower value 0.974 | locus YJL168C, strain set2, stronger effect = lower value 0.985 | locus YJL187C, strain SWE1 (second series), stronger effect = lower value 0.968 | locus YJL187C, strain SWE1, stronger effect = lower value 0.983 | locus YJR043C, strain POL32, stronger effect = lower value 0.982
